HT1080 IDH1KD tx – qHTS for induction of synthetic lethality in tumor cells producing 2HG: qHTS for the HT-1080-IDH1KD cell line. HT-1080 IDH1 knockdown viability, ATP luminescence, 48 h. Potency, µM (doses to about 46.1 µM), inactives show at the top dose activity, negative = toxicity, actives largely listed as cytotoxic. 2% of 360,000 active;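 further: potency means the concentration at half of the fitted maximal effect; 0% = DMSO wells and -100% = cell-free medium wells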
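CellTiter-Glo luminescence after 48 h compound exposure at 37 degrees C of IDH1-knockdown HT-1080 cells in 5% FBS RPMI. %Activity scaled between DMSO wells and cell-free media wells, with curves fitted and assigned curve classes.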
IL-1B inflam inh – qHTS for Inhibitors of Inflammasome Signaling: IL-1-beta AlphaLISA Primary Screen; THP-1 LPS/ATP IL-1B secretion, AlphaLISA, 16 h; stronger effect = lower value; activity change, % at 57.5 µM; 4.7% of 360,000 active; in the data active means activity change below about -50%; inconclusive means mostly about -30% to -49%
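THP-1 cells pretreated 1 hr with compounds (up to 57.5 uM final), then stimulated with LPS (250 ng/mL final) plus ATP (1.25 mM final); secreted IL-1B measured by AlphaLISA after 16 hr, decreased signal indicating inhibition.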
DT40 TDP1 no CPT – qHTS for Inhibitors of human tyrosyl-DNA phosphodiesterase 1 (TDP1): qHTS in cells in absence of CPT; DT40 Tdp1-/- hTDP1 cells, no CPT, ATP luminescence, 48 h; Potency, µM (top dose mostly 46.2 µM), without a hit: at the top dose activity change, negative = growth inhibition, hits mostly inhibitors; 15% of 420,000 active; AID 686978, 2013; further: potency means the concentration at half of the fitted maximal effect; nearly all actives have a fitted effect of over 55% in size
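Chicken DT40 Tdp1-/- cells complemented with human TDP1, screened without camptothecin (DMSO vehicle only), 400 cells/well. Compounds pin-transferred, cells incubated at 37 °C for at least 48 hr. Growth read as ATP-dependent luminescence (CellTiter-Glo, 30 min at RT).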
TDP1 cell CPT – qHTS for Inhibitors of human tyrosyl-DNA phosphodiesterase 1 (TDP1): qHTS in cells in presence of CPT; chicken DT40 Tdp1-/-;hTDP1 cells + 20 nM CPT, ATP luminescence, 48 h; Potency, µM (doses to about 46.2 µM), for inactives: at the top dose activity change, negative = growth inhibition, usual class: inhibitors; 12% of 420,000 active; further: potency means the concentration at half of the fitted maximal effect; nearly all actives have a fitted effect of over 55% in size
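Chicken DT40 Tdp1-/- cells stably complemented with human TDP1 were seeded at 400 cells/well in medium containing 20 nM camptothecin, exposed to pin-transferred compounds, and grown at 37 °C for at least 48 hr. Viability was read as ATP luminescence.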
HT1080NT lethal – qHTS for induction of synthetic lethality in tumor cells producing 2HG: qHTS for the HT-1080-NT fibrosarcoma cell line. HT-1080-NT fibrosarcoma viability, CellTiter-Glo ATP luminescence, 48 h. Potency, µM (series often up to 46.1 µM), for inactives: at the top dose activity, negative = less viability, most hits filed as cytotoxic. 1.6% of 360,000 active. AID 686970, 2013;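 further: NT is the 2HG producing partner of a matched IDH1 knockdown line; potency means the concentration at half of the fitted maximal effect; 0% = DMSO-treated cells and -100% = media-only wells without cells; nearly all actives have a fitted effect of over 55% in size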
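Toxicity toward the 2HG-producing NT line was scored as %Activity, normalised to DMSO and no-cell wells, from CellTiter-Glo luminescence after 48 hours' treatment.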
* = called active by the depositor. Sampled rows, rich in hits. Any-hit rate of the full collection: about 19%. Unless noted, the call rests on the fitted dose curve; in most records, active means well fitted curve in the direction sought with a large enough effect; inconclusive means small, poorly fitted or top-dose-only effect, or another doubt; inactive means no such curve, though single readings can be large; an effect the other way counts as inactive or inconclusive. Unless noted, on the % scale 0 is the no-effect control and ±100 the full control effect.

`OCC1CCCCN1C(=S)Nc1cccc(Cl)c1` (stereo unspecified) gave HT1080 IDH1KD tx 14%, IL-1B inflam inh 0, DT40 TDP1 no CPT -11%, TDP1 cell CPT 0% and HT1080NT lethal 2%.
`O=C(NC(=S)NNC(=O)c1cnccn1)c1ccc(F)cc1` gave HT1080 IDH1KD tx inconclusive, IL-1B inflam inh 85, DT40 TDP1 no CPT 5.2µM*, TDP1 cell CPT 3.3µM* and HT1080NT lethal inconclusive.
Screening CCCCCCCCN1C(=O)[C@H](CC(=O)NCC23CC4CC(CC(C4)C2)C3)C[C@@]2(C(=O)OC)CC(C)(C)CC=C12 returned HT1080 IDH1KD tx -7%, IL-1B inflam inh 9, DT40 TDP1 no CPT inconclusive, TDP1 cell CPT 4% and HT1080NT lethal -1%.
For Nc1[nH]c2cc([N+](=O)[O-])ccc2c1-c1ccccn1 the results were HT1080 IDH1KD tx inconclusive, IL-1B inflam inh -11, DT40 TDP1 no CPT inconclusive, TDP1 cell CPT 15µM* and HT1080NT lethal -11%.
For COc1ccc(-c2nnc(SCC(=O)N/N=C/c3ccccc3C(=O)O)n2-c2ccccc2)cc1 the results were HT1080 IDH1KD tx 0%, IL-1B inflam inh -6, DT40 TDP1 no CPT -29%, TDP1 cell CPT -5% and HT1080NT lethal -2%.
`COc1cccc(-c2c(-c3cc(OC)cc(OC)c3)n(C)c3ccc(-c4ccc5cc[nH]c5c4)cc23)c1` gave HT1080 IDH1KD tx -10%, IL-1B inflam inh 1, DT40 TDP1 no CPT inconclusive, TDP1 cell CPT 18µM* and HT1080NT lethal -29%.
`CC[C@]1(O)C[C@@H]2CN(CCc3c([nH]c4ccccc34)[C@](C(=O)OC)(c3cc4c(cc3OC)N(C)[C@H]3[C@](O)(C(=O)OC)[C@@H](C(=O)OC)[C@@]5(CC)C=CCN6CC[C@@]43[C@@H]65)C2)C1` gave DT40 TDP1 no CPT 0.11µM* and TDP1 cell CPT 0.084µM*.
Screening CCOC(=O)C1CCN(C(c2cccnc2)c2c(NC(=O)c3ccco3)sc(C)c2C)CC1 (stereo unspecified) returned HT1080 IDH1KD tx inconclusive, IL-1B inflam inh -29, DT40 TDP1 no CPT 1.8µM*, TDP1 cell CPT 1.6µM* and HT1080NT lethal -19%.
Screening Cc1ccc2c(c1)S/C(=C\c1cccc[n+]1C)N2CCO returned HT1080 IDH1KD tx 16µM*, IL-1B inflam inh 17, DT40 TDP1 no CPT 1.6µM*, TDP1 cell CPT 1.2µM* and HT1080NT lethal -3%.
For Cc1cc(Br)cc2c(C(=O)NCC3CCCO3)cc(-c3ccccc3)nc12 (stereo unspecified) the results were HT1080 IDH1KD tx -4%, IL-1B inflam inh 2, DT40 TDP1 no CPT inconclusive, TDP1 cell CPT inconclusive and HT1080NT lethal 3%.
CSc1cccc(NS(=O)(=O)c2cc(Br)cnc2N)c1 was read as HT1080 IDH1KD tx 0%, IL-1B inflam inh -3, DT40 TDP1 no CPT -5%, TDP1 cell CPT 11% and HT1080NT lethal 6%.
For COc1ccccc1NC(=O)Nc1nnc([C@@H]2C[C@H](O)[C@@H](CO)O2)s1 the results were HT1080 IDH1KD tx 19%, IL-1B inflam inh 17, DT40 TDP1 no CPT 6%, TDP1 cell CPT -10% and HT1080NT lethal 17%.
`CN(C)S(=O)(=O)c1ccc(Cl)c(C(=O)OCC(=O)NNC(=O)c2cccs2)c1` gave HT1080 IDH1KD tx 4%, IL-1B inflam inh 7, DT40 TDP1 no CPT 1%, TDP1 cell CPT -4% and HT1080NT lethal 14%.
Screening CCOC(=O)c1ccc(Nc2ccc(-c3ccc(OC)c(OC)c3)nn2)cc1 returned HT1080 IDH1KD tx inconclusive, IL-1B inflam inh 15, DT40 TDP1 no CPT 4.6µM*, TDP1 cell CPT inconclusive and HT1080NT lethal -27%.
